Compound activity as filed in PubChem BioAssay.
Compounds with a hit are over-represented: about 3.5% of the library has one in this group of screens.
Mtb bLac sens: beta-lactam sensitization of Mtb H37Rv | AID 434955 | 330,000 tested, 0.27% active | inhibition, % at 25 µM | M. tuberculosis H37Rv growth with meropenem, percent inhibition; call rule not given here;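 also: growth measured after seven days incubation then overnight dye step; 0% = bacteria only wells and 100% = bacteria with antibiotic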
FBA Mtb inh: inhibitors of M. tuberculosis fructose-bisphosphate aldolase; 360,000 tested, 2.3% active; purified M. tuberculosis FBA, fluorescence read-out; inhibition, % at 1 µM; P9WQA3; in the data active = inhibition above about 27%;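 also: 0% = vehicle and 100% = reference inhibitor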
Target sequence (P9WQA3 whole entry, looked up): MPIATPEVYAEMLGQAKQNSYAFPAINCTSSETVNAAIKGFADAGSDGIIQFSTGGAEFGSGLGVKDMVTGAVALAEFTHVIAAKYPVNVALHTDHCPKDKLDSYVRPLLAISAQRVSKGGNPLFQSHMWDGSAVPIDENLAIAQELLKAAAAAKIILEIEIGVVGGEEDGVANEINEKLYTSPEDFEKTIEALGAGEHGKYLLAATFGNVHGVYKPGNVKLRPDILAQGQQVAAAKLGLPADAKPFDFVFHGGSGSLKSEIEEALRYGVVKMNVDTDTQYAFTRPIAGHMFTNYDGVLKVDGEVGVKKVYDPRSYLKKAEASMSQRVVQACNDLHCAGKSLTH
Rv3671c inh: inhibitors of M. tuberculosis serine protease Rv3671c | P9WHR9 | inhibition, % at 5.96 µM | 320,000 tested, 0.048% active | AID 2606; in the data active = inhibition above about 38%;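 also: extracellular domain of Rv3671c used as enzyme; 0% = enzyme with DMSO and 100% = no enzyme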
GDH-TPI counter: GDH-TPI coupled enzyme inhibition counter-screen | 360,000 tested, 1.2% active | inhibition, % at 4.8 µM | GDH-TPI coupled enzyme counterscreen, NADH absorbance | AID 588335; in the data active = inhibition above about 30%;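 also: 0% = DMSO wells and 100% = wells lacking the enzyme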
Mtb UGM inh: inhibitors of M. tuberculosis UDP-galactopyranose mutase; P9WIQ1; purified UGM, fluorescence polarization probe displacement; inhibition, % at 10 µM; 320,000 tested, 0.06% active; AID 504406; in the data active = inhibition above about 10%, passing the limit was not always enough
* marks the source's active call; other numbers are inactive results; / = no result given; + = active, no number.

SMILES	Mtb bLac sens	FBA Mtb inh	Rv3671c inh	GDH-TPI counter	Mtb UGM inh
COC(=O)Cc1[nH]n(-c2ccccc2)c(=O)c1C=Nc1ccc(C)cc1	41	3	1	40*	-2
O=C(NN=Cc1ccc2c(c1)OCO2)c1ccccc1	/	-1	/	38*	/
CC(=O)Nc1cccc(-c2cccc3nccn23)c1	/	159*	/	-3	/
COc1ccc(CCNS(=O)(=O)c2ccc(Cl)cc2)cc1OC	-6	-1	-3	0	-1
Cc1ccc(NC(=O)/C(C#N)=N/Nc2ccc(C(=O)O)cc2)c(C)c1	-4	-11	2	58*	2
COc1ccc(/C(O)=C/c2nc3ccc(C(=O)NCCc4cccc(C)c4)cc3[nH]c2=O)cc1OC	26	1	-80	8	-2
C=CCn1c(N)c(C(=O)OCCC)c2nc3ccccc3nc21	-6	175*	-8	17	0
O=C(c1ccccn1)N(Cc1cc2ccccc2[nH]c1=O)C1CCCCC1	1	+	0	10	1
CCOC(=O)c1ccc(N=NN(C)C)cc1	1	0	-3	36*	2
Nc1ccc(-c2nc3ccccc3o2)cc1	46	150*	2	14	-2
CCOCCCNC(=O)/C(C#N)=C/c1cc(Br)c(O)c(Br)c1	/	3	/	44*	/
O=C(Nc1ncc2c(n1)-c1ccccc1OC2)c1ccccc1Cl	6	113*	-5	20	-2
CCCCNC(=O)c1cccc(S(=O)(=O)N2CC3(C)CC2CC(C)(C)C3)c1 (stereo not drawn)	-3	0	-6	2	-3
O=C(CN(CC1CCCO1)C(=O)c1nsc(Cl)c1Cl)NC1CCCC1 (stereo not drawn)	-3	0	-3	12	-3
COc1cc(/C=N/NC(=O)c2cc(-c3ccccc3)nc3ccccc23)ccc1O	2	8	-12	46*	2
COc1ccc(-c2ccc(C#N)c(SCC(=O)NCc3ccco3)n2)cc1OC	-4	+	-9	46*	2
COCCCNC(=O)c1c(N)n(-c2cccc(S(N)(=O)=O)c2)c2nc3ccccc3nc12	10	138*	4	2	0
Cc1ccc(NC(=O)CCC(=O)N/N=C/c2cccs2)cc1	22	3	6	10	0
CC(=O)c1ccc(N2CCN(C(=O)CNC(=O)c3ccc(Br)o3)CC2)cc1	/	0	/	32*	/
CCn1cc(C(=O)N2CCN(c3ccc(OC)cc3)CC2)c(=O)c2cc(S(=O)(=O)N3CCOCC3)ccc21	2	3	2	10	-2
C=CCNC(=O)c1cn(CC)c2cc(N3CCN(C(=O)c4ccco4)CC3)c(F)cc2c1=O	86	97*	-7	20	1
CN(C)Cc1c(O)c(Cl)cc2c3c(c(=O)oc12)CCCC3	12	+	-2	19	1
COc1cc(C(=O)NNC(=S)NC(=O)/C=C/c2ccccc2)cc(OC)c1OC	-5	2	10	43*	1
CN1CCCC1CCNc1ccc2sc3ccccc3c(=O)c2c1 (stereo not drawn)	67	-1	-6	13	4
Cc1cccc(-n2c3nc(=O)[nH]c(=O)c-3cc3c(C)nn(-c4ccccc4)c32)c1	-5	/	-2	/	1
SMILES	Mtb bLac sens	FBA Mtb inh	Rv3671c inh	GDH-TPI counter	Mtb UGM inh
Cc1ccc(S(=O)(=O)C(C#N)c2nc3ccccc3nc2OCCO)cc1 (stereo not drawn)	6	5	-8	14	0
COc1ccccc1/C=C/C=N/NC(=O)c1ccco1	-2	3	6	37*	-1
c1ccc2nc3c(cc2c1)CCCCC3	-4	0	-6	12	3
Cc1ccc(NC(=O)/C(C#N)=C/c2cccs2)c(C)c1	46	-1	3	9	0
CN(C(=O)CSC1=NCCS1)c1ccccc1	-5	-1	-3	2	0
N#C/C(=C(/O)CN1CCOCC1)c1nc2ccccc2s1	-7	9	-2	39*	0
CCOC(=O)C1CCN(c2ncnc3c2[nH]c2cccc(OC)c23)CC1	-21	125*	-6	27	3
COP(=O)(OC)c1nc(-c2ccc([N+](=O)[O-])cc2)oc1N1CCCCC1	-2	-3	1	8	1
COc1ccc(N=Nc2nc3ccc(Br)cc3n2C)cc1	99	21	8	4	66*
CN(CC(=O)OCC(=O)NC(=O)c1cccn1C)S(=O)(=O)c1ccc(Cl)cc1	1	193*	-5	7	2
c1ccc2nc(-c3nc4ccccc4[nH]3)ccc2c1	94	23	-6	36*	0
O=C(CNC(=O)c1ccc(F)cc1)N/N=C/c1ccc(O)c([N+](=O)[O-])c1	1	-3	-4	37*	1
Cc1cccc(C)c1NC(=O)C1(C)CCC(=O)N1CCc1c[nH]c2ccccc12 (stereo not drawn)	/	-2	/	/	/
C=C(C)COc1ccc2c(C)c(CC(=O)N3C[C@H]4C[C@@H](C3)c3cccc(=O)n3C4)c(=O)oc2c1	-3	114*	-10	29	-1
COC(=O)c1nn(-c2ccc3c(c2)CCN3C(C)=O)cc1O	0	195*	-6	19	4
COc1ccc(C(=O)Nc2ccc(-c3ccc(C)o3)cc2)cc1S(=O)(=O)N1CCOCC1	1	2	-7	38*	2
CCc1nnc(SCC(=O)NCCC2=CCCCC2)nc1CC	12	0	-3	9	2
Cc1cccc(NC(=O)c2cc3c(s2)-c2c(C)cccc2OC3)n1	-6	14	-3	22	-1
Cc1csc(=O)n1CCC(=O)OC(C)C(=O)NCc1ccccc1 (stereo not drawn)	-5	3	-1	8	/
Cn1c(=O)c2cc(NC(=O)NCc3ccccc3)ccc2n1Cc1cccc(C(F)(F)F)c1	/	138*	/	12	/
O=C(NCc1ccco1)C(=O)NCC1OCCN1C(=O)c1ccc(Cl)cc1 (stereo not drawn)	-7	3	1	3	-1
CCn1c(CSc2nnc(-c3ccncc3)n2CCOC)nc2cc(C(=O)O)ccc21	2	-4	14	3	-1
O=C(N/N=C\c1ccccc1OCc1ccccc1)c1ccco1	2	-2	6	20	2
COc1ccc(-c2cc3ccc(OCC(C)=O)cc3oc2=O)cc1	7	155*	-6	15	-1
COc1cc(/C=N/NC(=O)c2cnn3c(C)cc(-c4ccccc4)nc23)ccc1O	1	-2	-4	37*	0
SMILES	Mtb bLac sens	FBA Mtb inh	Rv3671c inh	GDH-TPI counter	Mtb UGM inh
Cc1cc(NC(=O)COC(=O)C2CC(=O)N(c3ccc(Cl)cc3)C2)no1 (stereo not drawn)	2	0	2	-3	-1
O=c1[nH]c(=S)n(-c2cccc(Cl)c2)c(O)c1/C=N/N1CCOCC1	5	-4	-1	35*	-2
CC(=O)c1ccc(-c2cccc3nccn23)cc1	/	6	/	24	/
Cc1cc(C)nc(NS(=O)(=O)c2ccc(N/C=C\C(=O)c3ccc(Cl)cc3)cc2)n1	7	3	-9	31*	-2
COCCNC(=O)/C(C#N)=C/c1cc(C)n(-c2ccc(C)cc2)c1C	-1	6	1	31*	1
Cn1c(-c2ccccc2)nc2cnccc21	-3	2	1	20	0
Nc1ccc2nc3c(=O)n(C4CCCCC4)c(=O)[nH]c3nc2c1	2	-15	7	6	36*
CCCn1c(N)c(N2CCCCC2)c(=O)n(CC(=O)Nc2cccc(S(=O)(=O)N(C)C)c2)c1=O	5	4	6	10	0
